Reference: PubChem BioAssay (NCI)
Compounds without any hit were thinned out: in the full panel of roughly 79,000, 15% have a hit. Rule as the data show it: active = growth inhibition above about 70%; inactive = the rest. Where a SMILES comes first, the peptide text is derived from it. The star is where a group is joined. Cbz = O=C(OCc1ccccc1)*

How the values were obtained:
[1] = NCI Yeast Anticancer Drug Screen. Data for the rad50 strain (AID 155);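 also: 0% = growth of vehicle-only cultures of the same strain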; details: S. cerevisiae rad50 strain growth inhibition; at 50.0 µM; active compounds read high
How it was run: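 Inhibition values express reduced yeast growth in compound-treated cultures relative to vehicle-treated controls.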

[2] = NCI Yeast Anticancer Drug Screen. Data for the mec2-1 strain (AID 157); details: S. cerevisiae mec2-1 strain, at 50.0 µM, active compounds read high
How it was run: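 Cells of the genetically defined mec2-1 yeast strain are incubated with test compound. Inhibition of growth is calculated against vehicle-treated controls.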

[3] = NCI Yeast Anticancer Drug Screen. Data for the sgs1 mgt1 strain (AID 161);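 also: 0% = growth of cultures given vehicle only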; details: S. cerevisiae sgs1 mgt1 strain, at 50.0 µM, active compounds read high
How it was run: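 Genetically altered yeast, compound exposure, growth inhibition relative to vehicle.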

[4] = NCI Yeast Anticancer Drug Screen. Data for the cln2 rad14 strain (AID 165);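 also: 0% = growth equal to vehicle treated cultures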; details: S. cerevisiae cln2 rad14 strain, at 50.0 µM, active compounds read high
How it was run: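 The screen exposed genetically defined yeast (cln2 rad14) to test compounds and scored growth inhibition relative to vehicle-treated controls.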

[5] = NCI Yeast Anticancer Drug Screen. Data for the bub3 strain (AID 167); details: S. cerevisiae bub3 mutant strain, at 50.0 µM, active compounds read high
How it was run: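 Steps: expose the mutant yeast strain to compound; grow alongside vehicle-treated cultures; measure growth; express inhibition against the vehicle cultures.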

[6] = NCI Yeast Anticancer Drug Screen. Data for the mlh1 rad18 strain (AID 175); details: S. cerevisiae mlh1 rad18 strain growth inhibition; at 50.0 µM; active compounds read high
How it was run: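 Compound-treated yeast growth, normalised to vehicle controls. Strain bears defined DNA repair mutations.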

Measured: growth inhibition

O=C(O)Cn1c(=O)n(CC(=O)O)c2ccccc21
inactive: [1] 6.85% | [2] -4.95% | [3] -4.2% | [4] -10% | [5] 3.25% | [6] -7.65%

Cc1cc(CC(O)(c2ccccc2)c2ccccc2)nc2[nH]c(=O)ccc12
inactive: [1] 0.7% | [2] -6.7% | [3] -1.05% | [4] 44.9% | [5] 6.95% | [6] -1.35%

CN(C)CC(CCC(=O)c1ccccc1)C(=O)c1ccccc1 (stereo unspecified)
inactive: [1] 8.05% | [2] 15.8% | [3] 26.2% | [4] -45.8% | [5] 14.2% | [6] 5.5%

COc1ccc2[nH]c(=O)ccc2c1
inactive: [1] 1.6% | [2] 0.35% | [3] -2.3% | [4] -0.5% | [5] 12.7% | [6] -2.95%

O=NN(Cc1ccc(Cl)cc1)NC1=NCCN1
inactive: [1] 5.55% | [2] 14.3% | [3] 3.75% | [4] -3.65% | [5] 15.2% | [6] 29.6%

CCCCCCCCn1nnnc1N
inactive: [1] -1.1% | [2] 21% | [3] 1.45% | [4] 0.5% | [5] 20.7% | [6] 8.1%

CCCCCCCCCCCCCC(N)=O
inactive: [1] -30.8% | [2] -46.5% | [3] -18.2% | [4] 4.85% | [5] -28.7% | [6] -18%

CCCC(=O)Nc1cc([N+](=O)[O-])c([N+](=O)[O-])cc1OC
inactive: [1] -3.7% | [2] -2.55% | [3] 0% | [4] 1.65% | [5] 13.8% | [6] -3%

COCc1ccc(C(=O)Nc2c(N)ncnc2N)cc1
inactive: [1] 5.4% | [2] 13.7% | [3] -0.15% | [4] 0.9% | [5] 23.7% | [6] -0.1%

CC(C)C1CCC2(C)C(CCC3C4(C)CCCC32OC4=O)C1 (stereo unspecified)
inactive: [1] -17.7% | [2] -13.6% | [3] -4.8% | [4] -27.2% | [5] -0.15% | [6] 23.7%

CC1=NNC(c2ccco2)C1 (stereo unspecified)
inactive: [1] 10.2% | [2] 5.6% | [3] 12.8% | [4] 18.1% | [5] 11.9% | [6] 5.7%

CC(NC(=O)OCC[P+](c1ccccc1)(c1ccccc1)c1ccccc1)C(=O)O (stereo unspecified)
inactive: [1] -14.2% | [2] -4.35% | [3] -11.6% | [4] 3.45% | [5] -27.1% | [6] -55.2%

CCOC(=O)/C=C/C(=O)OCC
inactive: [1] -2.15% | [2] -0.2% | [3] -4.8% | [4] -2.55% | [5] 6.65% | [6] -2.65%

O=[N+]([O-])C(Cl)C(Cl)C(Cl)=C(Cl)Cl (stereo unspecified)
inactive: [1] 23.9% | [2] 17.1% | [3] 51% | [4] 35.8% | [5] 60.8% | [6] 52.2%

CCCC/C=C(\C)C(C)(C#N)C(=O)OCC (stereo unspecified)
inactive: [1] -35.4% | [2] -0.4% | [3] -4.5% | [4] -14% | [5] -17.9% | [6] -3.15%

Clc1ccc(C2NC(c3ccc(Cl)cc3)NC(c3ccc(Cl)cc3)N2)cc1 (stereo unspecified)
inactive: [1] 28.4% | [2] 14% | [3] 35.5% | [4] -5.4% | [5] 8.75% | [6] -2%

CC(NC(=O)C(NC(=O)OCc1ccccc1)C(C)C)C(=O)NCC(=O)O (stereo not drawn) (Cbz-Val-Ala-Gly-OH; configuration not given here)
inactive: [1] -0.05% | [2] -23.2% | [3] -9.9% | [4] 19.8% | [5] 7.1% | [6] -4.45%

C=CCCC(C)(C(=O)OCC)C(=O)OCC
inactive: [1] 7.45% | [2] -15.8% | [3] -23.9% | [4] -30.3% | [5] 1.45% | [6] -11%

CCC(C)C(C(=O)OCCC[N+]1(C)CCCCC1)c1ccccc1 (stereo unspecified)
inactive: [1] 49.9% | [2] -6.75% | [3] 18.2% | [4] -4.4% | [5] 5.75% | [6] 14%

COC(=O)C1(C)CCCC2(C)C3CC(O)C(C(C)C)=CC3(O)CCC12 (stereo unspecified)
inactive: [1] 10.2% | [2] -4.65% | [3] 15.9% | [4] -12.6% | [5] -1% | [6] 15.3%

CC(C)=CCCc1cc(-c2cc(CCC=C(C)C)nc(N)n2)nc(N)n1
inactive: [1] 3.5% | [2] -10.9% | [3] -3.2% | [4] -7.1% | [5] -22.9% | [6] 15.1%

CS(=O)(=O)Nc1ccc(NS(C)(=O)=O)cc1
inactive: [1] 1.6% | [2] 17.5% | [3] 4.45% | [4] 1.75% | [5] 2.9% | [6] -13.2%

CCC(C(=O)O)C1=CCCCC1 (stereo unspecified)
inactive: [1] 15.7% | [2] -13.6% | [3] 16.2% | [4] 16.1% | [5] -14.2% | [6] 4.45%

CCOC(=O)C(C#N)(C1C=CCC1)C1C=CCC1 (stereo unspecified)
inactive: [1] -1.9% | [2] -0.1% | [3] 14.3% | [4] 43.9% | [5] 46.3% | [6] 13.3%

c1cnc2[nH]cnc2n1
inactive: [1] 2.3% | [2] 0.6% | [3] -3.3% | [4] 5.75% | [5] 4.85% | [6] -10.1%

O=c1c2ccccc2nc(-c2ccccc2)n1/N=C/c1ccccc1O
inactive: [1] 1.15% | [2] 38.8% | [3] 34.6% | [4] -5.65% | [5] 32.9% | [6] 27.1%

c1ccc2c(c1)c1ccccc1n2Cn1c2ccccc2c2ccccc21
inactive: [1] -1.1% | [2] -1.2% | [3] -48.5% | [4] -27.9% | [5] 11.3% | [6] 4.85%

Clc1ccc(Nc2nc3ccccc3nc2-c2cccs2)cc1Cl
inactive: [1] -13.4% | [2] 4.55% | [3] 1.2% | [4] -7.5% | [5] -3.05% | [6] -2.1%

O=C(COc1ccc(F)cc1)OCCO
inactive: [1] 13.9% | [2] -20.9% | [3] -2.55% | [4] -33.2% | [5] -15.3% | [6] -18.9%

NNC(=O)c1ccc(OCc2nc3ccccc3[nH]2)cc1
inactive: [1] -14.8% | [2] -31.9% | [3] 1.2% | [4] 5.1% | [5] -87.2% | [6] -18.7%

Oc1c(Cl)cc(Cl)cc1CN(Cc1cc(Cl)cc(Cl)c1O)c1ccccc1
inactive: [1] 15.8% | [2] 16.9% | [3] 40.8% | [4] 52.1% | [5] 27.1% | [6] 12.7%

CN(C)C(=S)OCC(C)(C)C
inactive: [1] -1.45% | [2] -14.8% | [3] -18.3% | [4] -35.3% | [5] 3.4% | [6] -23.6%

Cc1cc(C)n(/N=C/c2ccccc2[N+](=O)[O-])c(=O)c1C#N
inactive: [1] 4.65% | [2] 9.4% | [3] -2.75% | [4] -0.25% | [5] -2.35% | [6] -6.85%

Cc1cc(C)n2ncc(Br)c2n1
inactive: [1] 26.2% | [2] 13.1% | [3] 14.2% | [4] -35% | [5] 12.9% | [6] 8.15%

CCOc1ccc(C(CC)c2cc3c(cc2OC)OCO3)cc1 (stereo unspecified)
inactive: [1] -1.95% | [2] -0.1% | [3] -9.35% | [4] -42.8% | [5] 6% | [6] -1.7%

N#Cc1c2ccccc2cc2c1ccc1ccccc12
inactive: [1] 6.95% | [2] 17.1% | [3] 15.8% | [4] -4.45% | [5] 11.9% | [6] 17.1%

C[C@H](CCC(c1ccccc1)c1ccccc1)[C@H]1CC[C@H]2[C@@H]3CC[C@@H]4C[C@H](O)CC[C@]4(C)C3=CC[C@]12C
inactive: [1] 1.7% | [2] -15.3% | [3] 4.1% | [4] 24.8% | [5] -1.75% | [6] 9.45%

O=c1[nH]n(Cc2ccccn2)c2ccc([N+](=O)[O-])cc12
inactive: [1] 4.1% | [2] -7.8% | [3] -26.8% | [4] 0.95% | [5] 6.45% | [6] -14.2%

COC(=O)C(O)C(O)C(O)C(O)C(O)CO (stereo unspecified)
inactive: [1] -1.4% | [2] -12.1% | [3] 0.25% | [4] -45.4% | [5] -8.6% | [6] -5.3%

COc1cc([N+](=O)[O-])c(F)cc1F
inactive: [1] -0.05% | [2] 0.85% | [3] -0.05% | [4] -20.1% | [5] 9.35% | [6] -3.1%

O=C(O)c1cc(C(=O)O)cc(S(=O)(=O)N2CCOCC2)c1
inactive: [1] -2.1% | [2] 3.25% | [3] -3.8% | [4] -37.8% | [5] 6.05% | [6] -16.2%
